Results published in PubChem BioAssay (NCATS).
Inconclusive results are not listed. Calls of active or inactive are those of the source. Calls come from the whole dose curve; as a rule, active = well fitted inhibition curve with a large enough effect; inconclusive = small, poorly fitted or top-dose-only effect; inactive = flat fitted curve, though single readings scatter.

How the values were obtained:
[1] = molecular target: Glutathione peroxidase 1 (Homo sapiens) (UniProt P07203); test: Primary qHTS Assay for Inhibitors of Recombinant Selenoprotein Glutathione Peroxidase 1 (GPX1) (AID 1845191); note: nearly all actives have a fitted effect of over 65% in size
Sequence of Glutathione peroxidase 1 (Homo sapiens) (P07203 whole entry, looked up): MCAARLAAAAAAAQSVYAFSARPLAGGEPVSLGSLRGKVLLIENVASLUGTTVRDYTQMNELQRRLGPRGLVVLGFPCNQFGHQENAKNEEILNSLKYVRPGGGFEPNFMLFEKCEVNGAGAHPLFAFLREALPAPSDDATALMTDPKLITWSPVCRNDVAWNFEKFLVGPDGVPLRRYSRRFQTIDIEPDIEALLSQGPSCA
How it was run: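 NADPH consumption tracked by fluorescence at 340/450 nm between t=0 and t=15 min, room temperature. Final mix: 10 nM GPX1, 100 nM glutathione reductase, 1 mM GSH, 0.5 mM NADPH, 0.5 mM cumene hydroperoxide, 0.01% BSA; 30 min compound–enzyme preincubation.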

[2] = molecular target: Phospholipid hydroperoxide glutathione peroxidase GPX4 (Homo sapiens) (UniProt P36969); test: Primary qHTS Assay for Inhibitors of Recombinant Selenoprotein Glutathione Peroxidase 4 (GPX4) (AID 1845192); note: nearly all actives have a fitted effect of over 65% in size; for activity change, negative = inhibition: series mostly up to about 50 µM; % is set by controls: 0 for no effect and ±100 for the full control effect
Sequence of Phospholipid hydroperoxide glutathione peroxidase GPX4 (Homo sapiens) (P36969 whole entry, looked up): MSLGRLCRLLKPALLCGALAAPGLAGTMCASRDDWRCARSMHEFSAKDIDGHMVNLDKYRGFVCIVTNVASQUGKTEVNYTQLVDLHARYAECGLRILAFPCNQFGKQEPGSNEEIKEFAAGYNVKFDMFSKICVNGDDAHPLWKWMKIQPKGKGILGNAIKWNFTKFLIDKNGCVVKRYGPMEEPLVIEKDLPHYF
How it was run: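 NADPH consumption followed by fluorescence at 340/450 nm, t=0 and after 15 min at room temperature. Reaction started with cumene hydroperoxide (0.5 mM final) after 30 min compound–GPX4 preincubation; final 200 nM GPX4, 100 nM GR, 1 mM GSH, 0.5 mM NADPH.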

[3] = molecular target: Luciferin 4-monooxygenase (Photinus pyralis) (UniProt P08659); test: Primary firefly luciferase (FLuc) qHTS assay for identification of artifact compounds. (AID 1845220); note: nearly all actives have a fitted effect of over 60% in size;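 for activity change, negative = inhibition: series mostly up to about 54 µM; plate controls were DMSO vehicle for no effect and no enzyme for full effect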
How it was run: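 FLuc 10 nM; luciferin 10 uM; ATP 10 uM; Tris-acetate pH 7.6, Mg-acetate 10 mM; 15 min RT preincubation; 5 min reaction; luminescence.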

Cc1onc(-c2c(Cl)cccc2Cl)c1CC(=O)NCc1ccc(OCC(F)(F)F)nc1
inactive: Potency [1] | Potency [2] | Potency [3]

CC(C)CC[C@@H](O)[C@](C)(O)[C@H]1CC[C@@]2(O)C3=CC(=O)[C@@H]4C[C@@H](O)[C@@H](O)C[C@]4(C)[C@H]3CC[C@]12C
inactive: Potency [1] | Potency [2] | Potency [3]

C=C1[C@H](OC(C)=O)[C@H]2[C@@H](OC(=O)c3ccccc3)[C@@H](C)C[C@]2(O)[C@@H](OC(C)=O)[C@H](C)/C=C/C(C)(C)C(=O)[C@H](OC(C)=O)[C@H]1OC(C)=O
inactive: Potency [1] | Potency [2] | Potency [3]

CC(=O)OC[C@@]12C(=O)C[C@@H](C)[C@]3(C[C@@H](c4ccoc4)OC3=O)[C@H]1CC[C@H](OC(C)=O)[C@]21CO1
inactive: Potency [1] | Potency [2] | Potency [3]

C=CC(C)(CCC=C(C)C)O[C@@H]1O[C@H](CO)[C@@H](O)[C@H](O)[C@H]1O (stereo partly specified)
inactive: Potency [1] | Potency [2] | Potency [3]

Cc1ncc(NC(=O)c2ccc(CN3CCN(C)CC3)c(C(F)(F)F)c2)cc1Nc1nccc(-c2cccnc2)n1
inactive: Potency [1] | Potency [2] | Potency [3]

C/C=C(/C)C(=O)O[C@@H]1C[C@@H](OC(=O)/C(C)=C\C)[C@@]2(C)C3C(=O)C=C(C)C2C3C1(C)C
inactive: Potency [1] | Potency [2] | Potency [3]

O=C1NC(=O)/C(=C/c2cccc(C(F)(F)F)c2)S1
inactive: Potency [1] | Potency [2] | Potency [3]

C=C[C@H]1[C@H](O[C@@H]2O[C@H](CO)[C@@H](O)[C@H](OC(=O)/C=C/c3ccc(O)c(OC)c3)[C@H]2O)OC=C2C(=O)OCC[C@]21O
inactive: Potency [1] | Potency [2] | Potency [3]

O=C(NC1CCN(CC(F)(F)F)CC1)c1ccc(-c2cccc(F)c2)nc1
inactive: Potency [1] | Potency [2] | Potency [3]

COc1cc(O)c2c(c1Cl)CC(C)OC2=O (stereo unspecified)
inactive: Potency [1] | Potency [2] | Potency [3]

CC(=O)/C=C/[C@H]1[C@](C)(O)[C@@H](O)[C@H](O)C2C(C)(C)CCC[C@@]21C (stereo partly specified)
inactive: Potency [1] | Potency [2] | Potency [3]

C[C@@H]1CCC2C(C)(C)[C@H](O)[C@H](O)C[C@]2(C)[C@@]12Cc1c(O)cc3c(c1O2)CN(CCCC(=O)O)C3=O (stereo partly specified)
inactive: Potency [1] | Potency [2] | Potency [3]

C[C@@H]1O[C@@H](O[C@H]2[C@H](O[C@H]3[C@H](O[C@H]4CC[C@@]5(C)C(CC[C@]6(C)C5CC=C5[C@@H]7CC(C)(C)C[C@@H](O)[C@]7(C)CC[C@]56C)[C@@]4(C)CO)O[C@H](C(=O)O)[C@@H](O)[C@@H]3O)O[C@H](CO)[C@H](O)[C@@H]2O)[C@H](O)[C@H](O)[C@H]1O (stereo partly specified)
inactive: Potency [1] | Potency [2] | activity change, negative = inhibition [3] 0.671% [at 11.6 µM]

C[C@H]1CC[C@@]2(OC1)O[C@H]1CC3C4CC[C@H]5C[C@@H](O)CC[C@]5(C)C4CC(=O)[C@]3(C)[C@H]1[C@@H]2C (stereo partly specified)
inactive: Potency [1] | Potency [2] | Potency [3]

O=C(O)CC1CCC(c2ccc(NC(=O)c3nnc(Nc4ccc(F)c(F)c4)o3)cc2)CC1 (stereo unspecified)
inactive: Potency [1] | Potency [2] | Potency [3]

CC(C)=C1CC2C(CCC2(C)O)C(C)(O)CC1=O (stereo unspecified)
inactive: Potency [1] | Potency [2] | Potency [3]

C=C1CCC2C(C)(C)CC(=O)CC2(C)C1CCC(C)CCO (stereo unspecified)
inactive: Potency [1] | Potency [2] | Potency [3]

Nc1ncnc2c1c(COc1cccc(Cl)c1)nn2C1CCOCC1
inactive: Potency [1] | Potency [2] | Potency [3]

O=C1C[C@@]2(C(=O)N1)C(=O)N(Cc1ccc(Br)cc1F)C(=O)c1cccn12
inactive: Potency [1] | Potency [2] | Potency [3]

CC1CC2OCC3(O)CCC(O)C(C14CC(c1ccoc1)OC4=O)C23CO (stereo unspecified)
inactive: Potency [1] | Potency [2] | Potency [3]

CN(C)c1ccc(C2O[C@@H](c3ccccc3)C[C@H](c3ccccc3)O2)cc1 (stereo partly specified)
inactive: Potency [1] | Potency [2] | Potency [3]

COc1ccc(C(=O)NCc2cc(C(C)C)no2)cc1OC1CCN(C)CC1
inactive: Potency [1] | Potency [2] | Potency [3]

Cc1c(NC(=O)N2CCOCC2)ccc2c1c1ccccc1n2C(C)C
inactive: Potency [1] | Potency [2] | Potency [3]

COc1ccc(CCC(=O)O)c(O[C@@H]2O[C@H](CO)[C@@H](O)[C@H](O)[C@H]2O)c1
inactive: Potency [1] | Potency [2] | Potency [3]

Cc1nc2ccccc2c(-c2ccc3c4c(ccnc24)CCO3)c1[C@H](OC(C)(C)C)C(=O)O
inactive: Potency [1] | Potency [2] | Potency [3]

CC(C)C1(O)NC(=O)C(CC2(O)c3ccccc3N3C(=O)C(C)(C)NC32)n2c1nc1ccccc1c2=O (stereo unspecified)
inactive: Potency [1] | Potency [2] | Potency [3]
